PubChem BioAssay AID540360 (National Center for Advancing Translational Sciences (NCATS), 2011)
Records with an inconclusive call do not appear. Unmarked numbers belong to inactive results. Active and inactive are the calls of the source. Calls follow the shape of the dose curve; as a rule, active = well fitted inhibition curve with a large enough effect; inconclusive = small, poorly fitted or top-dose-only effect; inactive = no such curve, though single readings can be large or run the other way.

What follows are molecules tested on 6-phosphofructokinase (Trypanosoma brucei) (assay: Confirmatory Assay to Find Inhibitors of T. brucei phosphofructokinase: probe SAR). Conditions: recombinant T. brucei PFK, ADP-Glo luminescence; series mostly up to 57.5 µM; activity change, negative = inhibition: at the top concentration.
From the text: NIH Molecular Libraries Probe Production Network [MLPCN] NIH Chemical Genomics Center [NCGC] Grant: 1 R03 MH092153-01 PI Name: Malcolm Walkinshaw, University of Edinburgh NCGC Assay Overview: Various species of the protozoan family Trypanosomatidae are responsible for a range of serious human diseases in tropical and subtropical areas of the world. […] Many of the disorders caused by trypanosomatids are fatal if left untreated, but most currently used drugs are inefficient and toxic. […] Oxidative metabolism involving the mitochondrial tricarboxylic acid cycle and oxidative phosphorylation are repressed in these parasites, and recent RNA interference (RNAi) experiments have shown that even partial depletion of certain individual glycolytic enzymes can lead to the death of cultured parasites. One such glycolytic enzyme, phosphofructokinase (PFK), catalyzes the formation of fructose-1,6-bisphosphate (F1,6BP) and ADP from fructose-6-phosphate (F6P) and ATP, and in many metabolic circumstances makes an important contribution to the control of flux through the glycolytic pathway. As a specific glycolytic target, PFK is particularly attractive as it catalyzes the first irreversible step in glycolysis, and structural and kinetic studies have shown very substantial and essential differences from corresponding host enzymes, allowing for the discovery of parasite-selective inhibitors. The goal of this screen is to find small-molecule inhibitors of T. brucei PFK using a biochemical assay that measures PFK activity as a function of ADP production. A luminescence-based assay for T. brucei PFK activity has been developed which uses luciferase to detect production of ADP. Traditional luciferase-based nucleotide detection reagents rely on ATP production as a direct substrate for the luciferase reaction; however, PFK catalyzes the transfer of a phosphate from ATP to F6P, resulting in the net depletion of ATP. To directly measure the ADP product of the PFK reaction, we used the ADP-Glo detection kit (Promega), which utilizes two separate reactions to 1) deplete all remaining uncatalyzed ATP and 2) convert all remaining ADP to ATP, which is then detected through a traditional luciferase-coupled reaction. Compounds were screened as a concentration-titration series that ranged from 57 uM to 0.3 nM.
NCGC Assay Protocol Summary: NCGC Assay Protocol Summary: Substrate buffer was dispensed into white, solid 1536-well plates at 3uL/well in 0.1M triethanolamine (TEA) buffer, pH 8.0, containing final concentrations of 5 mM MgCl2, 0.01% Tween20, 0.5 mM fructose-6-phosphate (F6P) and 0.1mM ATP. Then, 23 nL of compounds or DMSO were delivered to each well using a pin tool. One uL T. brucei PFK (0.1M TEA, 0.01% Tween20, 0.1% bovine serum albumin (BSA) and 1.25nM PFK, final concentrations) was then dispensed, and plates were incubated at room temperature for 45 min. The luminescent detection reagent, ADP-Glo (Promega), was then added in two steps: the first reagent, ADP-Glo (which converts remaining uncatalyzed ATP), was added at 2.5uL/well and incubated for ten minutes at room temperature, and the second component, Kinase Detection reagent (which converts ADP to ATP as a substrate for luciferase-based luminescence), was added immediately after at 5uL/well, followed by one final ten minute room temperature incubation. The plates were measured on a ViewLux plate reader for luminescent signal using a clear filter with a one second exposure. The %Activity was determined from the corrected luminescence values. As no specific T. brucei PFK inhibitors have been identified in the literature, 1x (1.25nM) and 0x PFK enzyme controls (untreated) were included to normalize %Activity of identified inhibitors; 0x enzyme values corresponded to 100%Activity (full inhibition), while 1x PFK enzyme values were used to normalize 0%Activity (no inhibition). Concentration-response curves were fitted to the signals arising from the resulting luminescence. […]

With `Cc1cc(N[S+](=O)([O-])c2ccc(NC(=O)Cc3ccc(Cl)nc3)cc2)no1` as the molecule, how does the Potency read?
Its Potency is 20.6 µM (active).

Which Potency does the source give for `Cc1cc(N[S+](=O)([O-])c2ccc3cc(NC(=O)Cc4ccc(Cl)c(Cl)c4)ccc3c2)no1` here?
Its Potency is 5.8 µM (active).

For `Cc1cc(NS(=O)(=O)c2ccc(N(C)C(=O)Cc3ccc(Cl)c(Cl)c3)cc2)no1`, which Potency is on record?
The Potency was 1.63 µM (active).

For `Cc1cc(NS(=O)(=O)c2ccc(NC(=O)Cc3ccc(Cl)cc3)cc2)no1`, which Potency is on record?
Its Potency is 1.83 µM (active).

Which Potency does the source give for `Cc1cc(NS(=O)(=O)c2ccc(NC(=O)Cc3ccc(Cl)cc3Cl)cc2)no1` here?
Its Potency is 4.61 µM (active).

How did the “activity change, negative = inhibition” value turn out when `CCOC(=O)c1cccc(NS(=O)(=O)c2ccc(NC(=O)Cc3ccc(Cl)c(Cl)c3)cc2)c1` was run?
Its value is -12.9%.

How did the “activity change, negative = inhibition” value turn out when `Cc1cc(NC(=O)c2ccc(NC(=O)Cc3ccc(Cl)c(Cl)c3)cc2)no1` was run?
The value was -9.38%.

`Cc1cc(NS(=O)(=O)c2ccc(NC(=O)Cc3ccc(C)c(F)c3)cc2)no1` was tested. Which Potency did it give?
Its Potency is 5.8 µM (active).

Which Potency does the source give for `Cc1cc(NS(=O)(=O)Cc2ccc(NC(=O)Cc3ccc(Cl)c(Cl)c3)cc2)no1` here?
Its Potency is 2.59 µM (active).

With `COc1ccc(CC(=O)Nc2ccc(S(=O)(=O)Nc3cc(C)on3)cc2)cc1C` as the molecule, how does the “activity change, negative = inhibition” value read?
The value was -23.2%.

How did the Potency turn out when `O=C(Cc1ccc(Cl)c(Cl)c1)Nc1ccc(S(=O)(=O)O)cc1` was run?
Its Potency is 0.651 µM (active).

For `Cc1cc(NS(=O)(=O)c2ccc(NC(=O)Cc3ccc4ccccc4c3)cc2)no1`, which Potency is on record?
The Potency was 6.51 µM (active).

With `Cc1cc(NS(=O)(=O)c2ccc(C(=O)NCc3ccc(Cl)c(Cl)c3)cc2)no1` as the molecule, how does the Potency read?
Its Potency is 2.91 µM (active).

`Cc1cc(NS(=O)(=O)c2ccc(NC(=O)Cc3ccc(Cl)c(Cl)c3)cc2)n(C)n1` was tested. Which Potency did it give?
Its Potency is 1.46 µM (active).

`Cc1cc(NS(=O)(=O)c2cccc(NC(=O)Cc3ccc(Cl)c(Cl)c3)c2)no1` was tested. Which Potency did it give?
The Potency was 16.3 µM (active).

How did the Potency turn out when `Cc1cc(NS(=O)(=O)c2ccc(NC(=O)Cc3ccc(C)c(C)c3)cc2)no1` was run?
The Potency was 18.3 µM (active).

For `O=C(Cc1ccc(Cl)c(Cl)c1)Nc1ccc(S(=O)(=O)Nc2cccc(C(=O)O)c2)cc1`, which Potency is on record?
The Potency was 0.259 µM (active).

Which “activity change, negative = inhibition” value does the source give for `COc1ccc(CC(=O)Nc2ccc(S(=O)(=O)Nc3cc(C)on3)cc2)cc1OC` here?
Its value is 3.92%.

How did the Potency turn out when `CN(C)c1cccc(NS(=O)(=O)c2ccc(NC(=O)Cc3ccc(Cl)c(Cl)c3)cc2)c1` was run?
Its Potency is 5.8 µM (active).

How did the Potency turn out when `O=C(Cc1ccc(Cl)c(Cl)c1)Nc1ccc(S(=O)(=O)Nc2ccccc2)cc1` was run?
The Potency was 16.3 µM (active).

Which Potency does the source give for `Cc1cc(NS(=O)(=O)c2ccc(NCCc3ccc(Cl)c(Cl)c3)cc2)no1` here?
The Potency was 4.61 µM (active).

For `O=C(Cc1ccc(Cl)c(Cl)c1)Nc1ccc(S(=O)(=O)Nc2ccn[nH]2)cc1`, which Potency is on record?
The Potency was 0.517 µM (active).

With `Cc1cc(NS(=O)(=O)c2ccc(NC(=O)CCc3ccc(Cl)c(Cl)c3)cc2)no1` as the molecule, how does the Potency read?
Its Potency is 5.17 µM (active).

How did the Potency turn out when `Cc1cc(N(C)S(=O)(=O)c2ccc(NC(=O)Cc3ccc(Cl)c(Cl)c3)cc2)no1` was run?
Its Potency is 2.91 µM (active).

Which Potency does the source give for `Cc1cc(NS(=O)(=O)c2ccc(NC(=O)Cc3cccc(Cl)c3)cc2)no1` here?
The Potency was 7.3 µM (active).

For `O=C(Cc1ccc(Cl)c(Cl)c1)Nc1ccc(S(=O)(=O)Nc2cncnc2)cc1`, which Potency is on record?
The Potency was 0.819 µM (active).

`O=C(Cc1ccc(Cl)c(Cl)c1)Nc1ccc(S(=O)(=O)Nc2ccc(C(=O)O)cc2)cc1` was tested. Which Potency did it give?
The Potency was 0.163 µM (active).

Which Potency does the source give for `Cc1cc(NS(=O)(=O)c2ccc(NC(=O)Cc3ccc(Cl)c(Cl)c3)cc2)no1` here?
Its Potency is 0.41 µM (active).

`Cc1cc(NS(=O)(=O)c2ccc(NC(=O)Cc3ccc(Cl)c(C(F)(F)F)c3)cc2)no1` was tested. Which Potency did it give?
Its Potency is 0.461 µM (active).

With `Cc1cc(NS(=O)(=O)c2ccc(NC(=O)Cc3ccc(Cl)c(Cl)c3)cc2)on1` as the molecule, how does the Potency read?
Its Potency is 0.206 µM (active).

`O=C(Cc1ccc(Cl)c(Cl)c1)Nc1ccc(S(=O)(=O)Nc2ccon2)cc1` was tested. Which Potency did it give?
The Potency was 0.366 µM (active).

Which Potency does the source give for `O=C(Cc1ccc(Cl)c(Cl)c1)Nc1ccc(S(=O)(=O)Nc2cccc(O)c2)cc1` here?
The Potency was 1.46 µM (active).

For `Cc1cc(NS(=O)(=O)c2ccc(NC(=O)Cc3ccc(Cl)c(F)c3)cc2)no1`, which Potency is on record?
The Potency was 0.58 µM (active).

How did the “activity change, negative = inhibition” value turn out when `Cc1cc(NC(=O)c2csc(NC(=O)Cc3ccc(Cl)c(Cl)c3)n2)no1` was run?
The value was -33.7%.
